Bioassay records: PubChem, National Center for Advancing Translational Sciences (NCATS)
Pf growth 48h = Primary qHTS for delayed death inhibitors of the malarial parasite plastid, 48 hour incubation. P. falciparum luciferase growth in erythrocytes, 48 h. Potency, µM (highest dose often 28.7 µM), usual class: inhibitors. hit rate 5.9% among 310,000
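Here the parasites carry a stable luciferase gene and grow inside erythrocytes in Albumax-based RPMI medium with compound for one erythrocytic cycle. Activity is scored as loss of luminescent signal.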
HCV inhibitor = qHTS Assay for Inhibitors of Hepatitis C Virus (HCV). AID 651820, 2012. Potency, µM (doses to about 41.8 µM), hits mostly inhibitors. hit rate 3.4% among 340,000. Huh7.5.1 HCVcc-Cre infection, luciferase reporter, 44 h
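HCVcc-Cre virus at an moi near 0.5 was added right after compound to cells cultured 4 h from seeding (1,000 cells/well). Luciferase activity was determined 44 h later, 15 min after substrate addition at RT.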
HCMV inh = qHTS Assay for inhibitors of the human cytomegalovirus (HCMV) | activity change, negative = inhibition, % at 57.5 µM | HFF cells, HCMV-luciferase reporter, 72 h; stronger effect = lower value | hit rate 4.5% among 410,000; in the data active = activity change below about -60%; inconclusive = no clear call, values can overlap the other calls; inactive = above about -39%
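Two compound doses tested in HFFs infected with HCMV-luciferase, MOI 1 PFU/cell, 72 h at 37C. Lysate luminescence read with OneGlo; data normalized against buffer-only and 10uM Salinomycin inhibitor controls.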
Cycloheximide cs = Cycloheximide Counterscreen for Small Molecule Inhibitors of Shiga Toxin | hit rate 12% among 300,000 | AID 2314, 2010 | max response, % | cell reporter, cycloheximide protein synthesis inhibition counterscreen; in the data active = max response mostly above about 13%, no sharp cut-off; inactive = mostly below about 14%; note: read at 38.3 µM for the half of the compounds with a filed dose
Pf growth 96h = Primary qHTS for delayed death inhibitors of the malarial parasite plastid, 96 hour incubation. P. falciparum luciferase reporter growth, 96 h. hit rate 6.9% among 320,000. Potency, µM (doses to about 28.7 µM), usual class: inhibitors. AID 504834, 2011
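Parasite growth measured via integrated firefly luciferase reporter in P. falciparum. Infected erythrocytes at 2% hematocrit, 0.05% parasitemia final were treated 96 hours at 37 C under 5% CO2, and luminescence was read.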
Shiga toxin inh = A qHTS for Small Molecule Inhibitors of Shiga Toxin. inhibition, % at 38.7 µM. Vero cells, Shiga toxin protein synthesis inhibition reporter. hit rate 9.2% among 290,000; in the data active = inhibition mostly above about 28%, no sharp cut-off; inactive = mostly below about 43%
Hits are given with their value; - = inactive; ? = inconclusive; . = no result given. Hits are enriched below; roughly 21% of the tested compounds scored in any of these assays. Unless noted, calls come from the whole dose curve; as a rule, active = well fitted inhibition curve with a large enough effect; inconclusive = small, poorly fitted or top-dose-only effect, or another doubt; inactive = no such curve, though single readings can be large or run the other way.

SMILES | Pf growth 48h | HCV inhibitor | HCMV inh | Cycloheximide cs | Pf growth 96h | Shiga toxin inh
Cc1ccc(C)c(Cc2c(C)nc3c(C(=O)NCc4ccc5c(c4)OCO5)cnn3c2C)c1 | . | . | - | - | 10µM | -
CCc1ccc(-c2[nH]nc3nc(-c4ccc(OC)cc4)cc(C(=O)NCCc4ccc(OC)c(OC)c4)c23)cc1 | . | . | -91.4 | . | . | .
COc1ccc(C(c2sc3nc(C)nn3c2O)N2CCN(CCO)CC2)cc1OC (stereo not drawn) | - | - | - | - | - | -
Cc1ccc(C)c(COC(=O)c2cccc(S(=O)(=O)N3CCCC3)c2)c1 | ? | ? | - | . | - | .
O=C(CSc1nc2c([nH]c3ccccc32)c(=O)n1-c1cccc(Cl)c1)c1ccccc1 | . | . | - | . | . | .
Cc1ccc(S(=O)(=O)N(CC(=O)N2CCN(c3ccccc3F)CC2)C2CCCCC2)cc1 | . | - | . | - | 10.4µM | -
COc1cccc(OCc2cc(=O)n3cc(C)sc3n2)c1 | . | . | - | . | . | .
CC1=C(C(=O)Nc2cccnc2)C(c2ccc(Cl)cc2)n2nc(-c3ccccc3)nc2N1 (stereo not drawn) | . | . | - | . | . | .
NC(N)=NC1=NC(=O)/C(=C/c2ccccc2-n2cccn2)S1 | - | - | - | - | - | -
CCOc1ccccc1NC(=O)C1CCN(S(=O)(=O)c2cccc3nonc23)CC1 | . | . | - | . | . | .
COc1ccc(NC(=O)Cn2c(=O)oc3cc(S(=O)(=O)N4CCC(C)CC4)ccc32)c(OC)c1 | . | . | - | . | . | .
CCOP(=O)(OCC)C(Nc1ccccn1)c1ccccc1 (stereo not drawn) | - | - | - | - | - | -
COc1cccc(OCc2cc(C(=O)N(C)Cc3nccn3C)no2)c1 | - | - | - | 52.6 | - | 136.0
Cc1cccc(C(=O)NNC(=O)c2c(-c3ccccc3Cl)noc2C)c1O | - | - | - | - | - | -
O=C(Nc1ccc([N+](=O)[O-])cn1)c1ccc2c(c1)OCO2 | - | - | - | 31 | - | 68
CCCNC(=O)N(C)C[C@H]1Oc2ncc(Br)cc2C(=O)N([C@H](C)CO)C[C@H]1C | . | . | - | . | . | .
CCNC(=S)N/N=C(\C)c1cc2ccccc2o1 | ? | ? | - | 18 | ? | -
CCc1ccc(NC(=O)c2ccc(F)c(S(=O)(=O)N3CCN(c4ccc(OC)cc4)CC3)c2)cc1 | . | . | - | . | . | .
O=C(Cc1ccc(-n2c(=S)[nH]c3ccccc3c2=O)cc1)N1CCN(c2ccccc2)CC1 | . | - | - | - | - | -
Fc1ccc(-c2nc(-c3cccs3)no2)cc1 | - | - | ? | 44.4 | - | 127.0
Cc1cc2ccccc2c(=O)n1CC(=O)N(C)c1ccc(F)cc1 | - | - | -103 | - | 10µM | -
COc1ccc(CNC(=O)C2CC(=O)N(C3CCCCC3)C2)cc1 (stereo not drawn) | - | - | - | - | ? | -
COc1ccc(N2CCN(C(=O)c3ccc(NC(=O)C4=CSCCO4)cc3)CC2)cc1 | - | - | . | - | - | -
C=CCn1c(SCC(=O)Nc2sccc2C(N)=O)nc2ccc(Cl)cc2c1=O | - | 7.94µM | -81.9 | - | - | -
CN(CC(=O)Nc1ccccc1Br)C(=O)c1sccc1-c1ccccc1 | ? | ? | - | . | ? | .
SMILES | Pf growth 48h | HCV inhibitor | HCMV inh | Cycloheximide cs | Pf growth 96h | Shiga toxin inh
CC1CCCCC1NC(=O)CSc1nnc(C(F)(F)F)n1C (stereo not drawn) | . | . | - | . | . | .
CCN(CC)S(=O)(=O)c1ccc2nc(NC(=O)c3ccco3)sc2c1 | - | - | - | 29 | - | 78
Cn1c(=O)oc2cc(S(=O)(=O)NCCN3CCc4ccccc4C3)ccc21 | - | - | - | - | 8.28µM | -
COC(=O)c1cccc(NC(=O)c2ccccc2)c1 | - | - | - | 29.1 | - | 50.3
CCCCCn1c(=O)[nH]c2cc(C(=O)N3CCN(c4cccc(OC)c4)CC3)ccc2c1=O | . | . | - | . | . | .
CCOc1ccc2oc(=O)cc(CN3CCN(C(=O)c4ccc(Cl)cc4)CC3)c2c1 | . | . | -67 | . | . | .
Cc1ccccc1Nc1nc(N)nc(COC(=O)c2ccc3c(c2)OCCO3)n1 | . | . | - | . | . | .
COc1ccc(NC(=O)/C(C#N)=C/c2ccc(Br)o2)cc1 | - | - | - | 21.7 | - | 52.1
CSc1ncnc2c1ncn2CCCNCCc1ccccn1 | . | . | - | . | . | .
O=C(Nc1ccccc1C(=O)N/N=C/c1ccccc1)c1ccco1 | - | - | - | 27 | - | 87
O=C(O)Cc1ccc(NC(=O)c2ccc(NC(=O)C3CC3)cc2)cc1 | - | - | - | - | 5.9µM | -
O=C(CSc1nnc(-c2ccccc2)c(-c2ccccc2)n1)Nc1ccc(Br)cn1 | ? | ? | - | - | ? | -
CC(C)c1ccc(CN2C(=O)C(n3cccc3)c3cccc(F)c32)cc1 (stereo not drawn) | . | . | - | . | . | .
Cc1ccc2oc(=O)n(CCCOc3ccc(Cl)cc3)c2c1 | . | . | - | . | . | .
O=C(NCCc1ccccc1)c1cccnc1 | . | - | - | 37.1 | - | 63.0
COc1ccc(C(=O)COC(=O)c2ccc3c(c2)NC(=O)CS3)c(OC)c1 | - | ? | - | . | ? | .
O=C(OCc1nc2ccccc2s1)c1cnccn1 | - | - | - | 32 | - | 93
Cc1sc2ncnc(N/N=C/c3ccc(O)cc3)c2c1C | - | 11µM | - | - | ? | -
C[C@@H]1CNC(=O)c2c(C(=O)N(C)Cc3ccccc3)ncn21 | . | . | - | . | . | .
O=C(c1cccs1)N(Cc1ccco1)c1nc(-c2ccc(F)cc2)cs1 | 13µM | ? | - | - | - | -
COc1ccccc1NS(=O)(=O)c1ccc2c(c1)NC(=O)C(C)S2 (stereo not drawn) | ? | - | - | 23 | - | -
COc1ccc(-c2nn(-c3ccccc3)cc2C(=O)NC(=S)NNC(=O)c2ccncc2)cc1 | ? | - | -91.7 | - | ? | -
COc1cccc(C(C(=O)NC2CCCC2)N2CCN(c3cc(C)ccc3C)CC2)c1OC (stereo not drawn) | . | . | - | . | . | .
O=C(NC1CC1)C1CCN(S(=O)(=O)c2ccc(Cl)cc2)CC1 | 1.7µM | - | - | - | - | -
Cc1ccc(S(=O)(=O)N/N=C/c2c[nH]c3ccccc23)cc1 | - | ? | - | - | - | -
O=C(Cn1cc(S(=O)(=O)Cc2ccccc2Cl)c2ccccc21)Nc1ccc(F)cc1F | . | . | - | . | . | .
CCOc1ccccc1C(=O)N1CC(=O)Nc2ccc(Cl)cc2C1c1ccccc1 (stereo not drawn) | . | . | - | . | . | .
Cc1ccc(NS(=O)(=O)c2ccc(N3C(=O)CCC3=O)cc2)cc1 | . | - | -84 | - | - | -
CCN(CC(=O)NCc1ccc(Cl)cc1)C(=O)C(C)Sc1ccccc1 (stereo not drawn) | - | - | - | - | - | -
